# Source: PubChem
# Only some compounds are listed: those with a hit (about 3.7% of all), similar ones and a draw of the others.
# ATXN2 expr inh: ATXN2 expression inhibition; Potency, µM (top dose mostly 57 µM), for the others: at the top dose activity change, negative = inhibition, actives largely listed as inhibitors; HEK-293 ATXN2-luciferase reporter, luminescence, 24 h; 360,000 compounds, 0.72% hits; AID 1745845; also: % is scaled to controls: 0 for no effect and ±100 for the full control effect; nearly all actives have a fitted effect of over 55% in size
#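 ATXN2-luciferase reporter cells (luciferase flanked by upstream and downstream ATXN2 gene portions) were treated 24 h at 37 °C with compounds at up to 57 uM. SteadyGlo luminescence gave expression; GF-AFC fluorescence gave viability.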
# HepG2 tox: counter-screen for TGF-b inhibitors: cytotoxicity in HepG2 cells | HepG2 CAGA-GFP viability, ATP luminescence, 18 h | AID 588856 | Potency, µM (highest dose often 46.1 µM), for the others: at the top dose activity change, negative = cytotoxicity, hits mostly cytotoxic | 410,000 compounds, 0.76% hits
#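 CellTiter-Glo luminescence gave cytotoxicity after 18 hours at 37 degrees C. The cells were HepG2 CAGA-GFP in 1% FBS DMEM, stimulated with 500 pg/mL TGF-beta after compound addition. %Activity was normalised to no-cell wells (complete cell-killing) and DMSO (no toxicity), and curves were fitted and classified.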
# TGFb SMAD3 inh: blocks TGF-b signaling | AID 588855 | Potency, µM (series often up to 46.1 µM), for the others: at the highest dose activity, negative = inhibition, most hits filed as inhibitors | 410,000 compounds, 1.2% hits | HepG2 CAGA-GFP TGF-b/SMAD3 reporter, GFP fluorescence, 18 h; TGF-beta stimulated, 500 pg/mL final; also: % is scaled to controls: 0 for no effect and ±100 for the full control effect; nearly all actives have a fitted effect of over 65% in size
#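 First, reporter cells (HEPG2 CAGA-GFP) rested 2 h at 37 degrees C. Next, compounds were pinned in and TGF-beta added to 500 pg/mL final. After 18 h, GFP was imaged per cell and summed per well.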
# GLP1R ag: agonists of human GLP-1 receptor | P43220 | HEK293 GLP-1R CRE-luciferase, luminescence, 4-6 h; cells express a hypersensitive GLP-1R form | Potency, µM (highest dose often 45.6 µM), inactives show top-dose activation, usual class: activators | 380,000 compounds, 0.007% hits | AID 624172; also: % of control where 0% means no effect
# Target sequence (P43220 whole entry, looked up): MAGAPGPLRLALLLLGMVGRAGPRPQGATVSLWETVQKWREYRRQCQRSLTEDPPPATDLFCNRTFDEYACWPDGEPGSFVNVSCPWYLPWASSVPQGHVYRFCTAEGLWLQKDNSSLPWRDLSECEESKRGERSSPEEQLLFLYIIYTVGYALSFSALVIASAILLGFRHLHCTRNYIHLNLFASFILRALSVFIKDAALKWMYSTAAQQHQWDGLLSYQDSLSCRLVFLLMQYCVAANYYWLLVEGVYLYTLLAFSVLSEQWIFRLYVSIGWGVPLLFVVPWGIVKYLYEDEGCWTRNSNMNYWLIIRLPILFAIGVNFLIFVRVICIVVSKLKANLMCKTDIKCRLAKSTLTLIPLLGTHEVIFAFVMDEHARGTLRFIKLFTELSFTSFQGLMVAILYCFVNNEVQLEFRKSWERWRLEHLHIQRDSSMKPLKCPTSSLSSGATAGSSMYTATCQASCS
# S2 tox: viability counter-screen for ATXN expression inhibitors | S2 cells (HEK-293 line with an ATXN2-luciferase reporter) viability, CellTiter-Fluor protease fluorescence, 24 h | Potency, µM (top dose mostly 56.7 µM), hits mostly cytotoxic | 400,000 compounds, 0.49% hits | AID 651635; also: nearly all actives have a fitted effect of over 40% in size
# GLP1R inv ag: GLP-1 receptor (human) inverse agonism; P43220; HEK293 GLP-1R CRE-luciferase, luminescence, 24 h; GLP-1R form is constitutively active; Potency, µM (titrated, usually from 38.3 µM), for inactives: at the highest dose activity change, negative = inhibition, most hits filed as inhibitors; 410,000 compounds, 1.6% hits; also: % is scaled to controls: 0 for no effect and ±100 for the full control effect; nearly all actives have a fitted effect of over 55% in size
#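 GLP-1R inverse agonism mode: basal reporter luminescence in engineered HEK293 cells measured after one day of compound exposure at 37 deg C, with a 12 min room-temperature detection step.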
# The depositor's hits bear a star; i = inactive; u = inconclusive; x = no result shown; [ ] = dose if it differs, or a comment. Calls follow the shape of the dose curve; as a rule, active = well fitted curve in the direction sought with a large enough effect; inconclusive = small, poorly fitted or top-dose-only effect, or another doubt; inactive = no such curve, though single readings can be large; an effect the other way counts as inactive or inconclusive. Potency is read from the fitted curve at half-maximal effect.
SMILES,ATXN2 expr inh,HepG2 tox,TGFb SMAD3 inh,GLP1R ag,S2 tox,GLP1R inv ag
CCOC(=O)c1cccc(NC(=O)c2ccc3nc(C(C)C)oc3c2)c1,x,-18%,3%,x,x,-23%
CCOC(=O)C1=C(C)NC(C)=C(C(=O)OCC)C1c1ccccc1/C=C/C(=O)OC(C)(C)C,35µM*,x,x,x,u,x
COc1ccc(S(=O)(=O)NCCc2csc(-c3ccc(F)cc3)n2)cc1,u,-15%,u,x,u,u
CCC(=O)OCCNc1cc(SCCC(=O)OC)c2nonc2c1[N+](=O)[O-],8%,-75%,u,-31%,i,10%
O=C(/C=C/c1ccc(O)c(O)c1)c1ccccc1O,85%,-29%,-26%,12%,u,16%
O=C(COc1cccc(OC(F)F)c1)Nc1ccc(SC(F)F)cc1,-3%,-50%,-4%,9%,i,10µM*
CCNC(=O)c1ccccc1SCc1ccccc1,3%,0%,-1%,3%,i,-25%
CC(C)(O)CC[C@@H](O)[C@](C)(O)[C@H]1CC[C@@]2(O)C3=CC(=O)[C@@H]4C[C@@H](O)[C@@H](O)C[C@]4(C)[C@@H]3CC[C@]12C,-13%,x,x,x,x,x
COc1cccc(NC(=S)NNC(=O)C(C)n2nc(C)c([N+](=O)[O-])c2C)c1 (stereo not given),-6%,-36%,0%,7%,i,5%
C=C(C)COc1ccc(-c2n[nH]c(C)c2-c2ccc(OC)cc2)c(O)c1,u,-109%,u,-44%,u,u
CCCCNC(=O)CCCn1c(=O)c2ccccc2n(Cc2ccccc2C)c1=O,9%,13%,-6%,1%,i,-16%
Cc1cc(Nc2ccc(Cl)cc2)nc(NCc2ccccc2)n1,u,11µM*,u,u,u,11µM*
CC(C)OCCCNC(=O)c1ccc2c(c1)S(=O)(=O)c1ccccc1C2=O,6%,9%,15%,u,i,14%
CCC(NC(=O)Nc1nnc(C(F)(F)F)s1)(C(F)(F)F)C(F)(F)F,8.9µM*,-40%,u,-8%,x,u
CCNC(=O)c1cc2c(-c3cc(OCCN4CCCC4)c(Cl)cc3Cl)nc(N)nc2s1,1.4µM*,x,x,x,x,x
COc1ccc(OC)c(NC(=O)CSC2=Nc3ccccc3C3=NC(CC(=O)NCc4ccc5c(c4)OCO5)C(=O)N23)c1 (stereo not given),-1%,-26%,-20%,x,i,36%
C/C=C/c1ccc(OCCCNCC(C)O)c(OC)c1 (stereo not given),-14%,-51%,-11%,0%,i,5.6µM*
CCCCCCn1c(=O)n2n(c1=O)[C@@H]1CN(S(=O)(=O)c3ccc(C)cc3)C[C@]1(O)[C@@H](OC(=O)NC1CCCC1)C2,u,-30%,11µM*,4%,x,u
COc1cccc(-c2nc(CS(=O)(=O)CC(=O)N3CCN(c4ccccc4)CC3)c(C)o2)c1,x,-12%,11µM*,x,x,u
CCOC(=O)c1c(NC(=O)CN(CC)CC)sc2c1CCN(C(=O)OCC)C2,-24%,-31%,u,0%,i,u
O=C1N/C(=N/N=C/c2ccccc2O)SC1Cc1ccc(F)cc1 (stereo not given),8.9µM*,-29%,u,12%,u,u
CC(C)(C)C(=O)C(Cl)C(=O)Nc1ccccc1 (stereo not given),x,8.9µM*,u,-4%,i,18%
COc1ccc(C(C[N+](=O)[O-])c2c(-c3ccccc3)cc3ccccn23)c(OC)c1 (stereo not given),0%,11µM*,10µM*,-2%,i,u
COc1ccc(-c2nnc3n2N=C(C)CS3)cc1,8%,-14%,2%,-4%,i,40%
Cc1ccc(OC(=O)c2oc3ccc(F)cc3c2C)c(C)c1,u,6%,-5%,1%,18µM*,4%
SMILES,ATXN2 expr inh,HepG2 tox,TGFb SMAD3 inh,GLP1R ag,S2 tox,GLP1R inv ag
NNC(=O)c1cccc(COc2ccc(Br)cc2)c1,-34%,-8%,-3%,-2%,i,5µM*
COc1ccc(C(=O)Nc2ccc3ncccc3c2)cc1,20µM*,-13%,-9%,-3%,i,u
CCCCc1ccc(NC(=O)N2CCN(c3cc(C)nc4ccccc34)CC2)c(C)c1,18µM*,-23%,u,3%,u,u
Cn1c(SCC(=O)Nc2cc(Cl)cc(Cl)c2)nnc1-c1ccc2nonc2c1,32µM*,-59%,u,9%,u,-13%
CC(/C=C1\SC(=O)N(CCCC(=O)O)C1=O)=C\c1ccccc1,1.3µM*,-7%,u,-9%,i,u
Cc1cccc(-n2ncc(C(=O)N3CCN(C4CCCCC4)CC3)c2C2CCN(C(=O)OC(C)(C)C)CC2)c1,x,-18%,8.9µM*,x,x,-5%
CC12CCC(C(=O)NNc3ccc([N+](=O)[O-])cc3)(OC1=O)C2(C)C (stereo not given),-16%,2%,7%,-1%,i,u
O=C(c1cnn2cccnc12)N1CCOc2ccc(C(O)C(c3ccccc3)c3ccccc3)cc2C1 (stereo not given),x,x,x,x,i,x
COc1cccc(C(=O)NCCSc2c(-c3ccc(F)cc3)[nH]c3ccccc23)c1OC,u,-29%,u,x,u,u
COC(=O)C1=C/C=C\CN(C(c2ccccc2)c2ccccc2)/C=C\1C(=O)OC,x,-66%,-20%,1%,i,10µM*
CC1=C(C(=O)OCc2ccc(C)cc2)C(c2ccccc2F)CC(=O)N1 (stereo not given),-16%,-38%,11µM*,1%,i,u
CCCOc1ccc(C(=O)Nc2ccc(NC(=O)c3ccccc3)c(Br)c2)cc1,x,-7%,-6%,x,x,2%
CCCC(=O)N(C1CC(C)C(C#N)(C#N)C1(C#N)C#N)N(C)C (stereo not given),u,-96%,11µM*,-6%,u,u
CCCCCc1c(CC)ncn1CCc1ccccc1OC,u,x,x,-1%,16µM*,u
COc1cc2nc(-c3ccc(N4CCN(C)CC4)cc3)nc(NCCN3CCOCC3)c2cc1OC,0.39µM*,x,x,x,x,x
